Measurements as given in a collection of fitness landscapes (doi:10.1016/j.celrep.2020.107928).
The full ranking holds about 81,000 sequences; the median of “one-hybrid fitness for binding NBS DNA” is about -0.1, and the highest 2% start at about 0.36. The full list was thinned out, with the highest values kept by preference.

B1: Caulobacter ParB omega fusion; a variant is named by its letters at X, in order, B8GW30 (parent)
chain: MESVVVGEPGMSEGRRGLGRGLSALLGEVDAAPAQAPGEQLGGSREAPIEILQRNPDQPRRTFREEDLEDLSNSIREKGVLQPILVRPSPDTAGEYQIVAGERAWRAAQRAGLKTVPIMVRELDDLAVLEIGIIENVQRADLNVLEEALSYKVLMEKFERTQENIAQTIGKSXSHVANXMRLLXLPDEVQSYLVSGELTAXHARAIAAAADPVALAKQIIEGGLSVRETEALARKAPNLSAGKSKGGRPPRVKDTDTQALESDLSSVLGLDVSIDHRGSTGTLTITYATLEQLDDLCNRLTRGI

Variants of: B1
Test: one-hybrid fitness for binding NBS DNA (the Noc-binding site; scaled: cognate 1, non-cognate 0); higher = stronger binding
Conditions: with NBS DNA site
Method in brief: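 Bacterial one-hybrid selection in E. coli USO rpoZ- hisB- pyrF- with a HIS3 reporter carrying the site 19 bp from the promoter, screening Caulobacter ParB libraries with four specificity codons randomised (NNS). Cells grew 48 hours at 37°C on M9-minus-histidine plus 0.1 mM IPTG and 5 mM 3-AT. Plasmids before and after selection were Illumina-sequenced, three replicate libraries pooled, and variants under 10 reads dropped. Fitness is the log change in variant-to-wild-type read ratio, rescaled to cognate 1, non-cognate 0.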

Variant	one-hybrid fitness for binding NBS DNA
CHHT	≤ 0.2
ELRT	≤ 0.2
KKQP	≤ 0.2
KHQT	≤ 0.2
KKQT	0.393
KKAT	0.309
KKYT	0.249
KKDT	≤ 0.2
KKNN	≤ 0.2
KKNT	0.425
KKRT	0.381
YQVF	≤ 0.2
LPAV	≤ 0.2
QGMS	≤ 0.2
PQVE	≤ 0.2
PMPS	≤ 0.2
FPGC	≤ 0.2
QINT	0.462
QSND	≤ 0.2
QCNT	0.569
QIDT	≤ 0.2
QLNN	≤ 0.2
QINH	≤ 0.2
QLDT	0.249
QFNT	≤ 0.2
QLNT	0.45

Variant	one-hybrid fitness for binding NBS DNA
QPNT	≤ 0.2
QSDT	0.32
QSNT	0.476
MQSN	≤ 0.2
EVQG	≤ 0.2
AVQR	≤ 0.2
DELG	≤ 0.2
YHGF	≤ 0.2
ENKN	≤ 0.2
PKSC	≤ 0.2
EETG	≤ 0.2
PKIC	≤ 0.2
QFDT	≤ 0.2
QPDT	≤ 0.2
QHNH	0.297
QAND	≤ 0.2
QHDT	0.344
QHNT	0.49
QANT	0.462
QADT	0.287
QCDT	0.369
SMIR	≤ 0.2
HYMR	≤ 0.2
SMAM	≤ 0.2
VWNK	≤ 0.2
TTMW	≤ 0.2

Variant	one-hybrid fitness for binding NBS DNA
QPRD	≤ 0.2
QTDD	≤ 0.2
QCRD	0.384
QSRD	0.219
QTYN	≤ 0.2
QTYP	≤ 0.2
QTRP	0.401
QTRD	0.379
QTDN	≤ 0.2
QTYD	≤ 0.2
QTRN	0.543
AYPY	≤ 0.2
GIDC	≤ 0.2
TRKM	0.216
LSKY	≤ 0.2
CYIS	≤ 0.2
NMYI	≤ 0.2
PGKG	≤ 0.2
REGE	≤ 0.2
SGQC	≤ 0.2
TFKE	≤ 0.2
GTES	≤ 0.2
WLDV	≤ 0.2
QYEV	≤ 0.2
CNVT	≤ 0.2
ADWS	≤ 0.2

Variant	one-hybrid fitness for binding NBS DNA
MSTF	≤ 0.2
QTYH	0.271
QTRH	0.695
VRKE	≤ 0.2
VRDT	≤ 0.2
VRKT	0.393
VRVT	≤ 0.2
VCNT	≤ 0.2
VRYT	0.225
VRRT	0.432
VCRT	≤ 0.2
VRNT	0.374
VCKT	≤ 0.2
FQNR	≤ 0.2
ARIY	≤ 0.2
LLCL	≤ 0.2
RGHT	≤ 0.2
RTHN	≤ 0.2
RSHT	0.402
RHHT	0.419
RHHK	≤ 0.2
RNHT	≤ 0.2
RIHT	0.532
RTHP	≤ 0.2
RIHF	≤ 0.2
RTHT	0.57

Variant	one-hybrid fitness for binding NBS DNA
RIHY	≤ 0.2
TCRD	≤ 0.2
THRD	≤ 0.2
YERR	≤ 0.2
FARS	≤ 0.2
YKWR	≤ 0.2
GHSC	≤ 0.2
LSHC	≤ 0.2
RMHT	0.448
RMHH	≤ 0.2
RCHT	0.538
RPHT	≤ 0.2
RFHT	0.263
RAHQ	≤ 0.2
RMHP	≤ 0.2
RAHK	≤ 0.2
RAHT	0.427
AGWC	≤ 0.2
CVAV	≤ 0.2
ANSI	≤ 0.2
SVIN	≤ 0.2
CNSM	≤ 0.2
QFAR	≤ 0.2
QFFR	0.439
QFYG	≤ 0.2
QFVR	≤ 0.2

Variant	one-hybrid fitness for binding NBS DNA
QFKR	0.595
QFKH	≤ 0.2
QFYR	≤ 0.2
QFFS	≤ 0.2
QFFG	0.554
QFRR	0.441
QFDR	≤ 0.2
QFAG	≤ 0.2
KDMM	≤ 0.2
CVAL	≤ 0.2
PSKH	≤ 0.2
NIHC	≤ 0.2
ILDT	≤ 0.2
GHDG	≤ 0.2
NTKH	≤ 0.2
QTVS	0.406
QTVH	0.247
QTKH	0.744
QTKD	0.398
QTVD	≤ 0.2
NTKS	≤ 0.2
QTKS	0.783
QPKD	≤ 0.2
